# PubChem BioAssay AID626 (Vanderbilt High Throughput Screening Facility, 2007)
# Out of some 64,000 compounds screened, about 1,900 (3%) were called active.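 How the source made its calls: active means fluorescence rise, raw or as B-score row- and column-corrected plate score, outside the 99.7% band of its plate's samples, either direction; inactive means the rest.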 Many of the other results were omitted from the sample, so actives are more common in it than they were.
# System: Muscarinic acetylcholine receptor M1
# Test: M1 muscarinic receptor agonists, primary screen, CHO-M1 cells, Fluo-4 calcium, agonist mode (AID 626)
# Settings: Fluo-4 calcium fluorescence, at 10 µM, hits give high values
row,SMILES,B-score
1,O=C(CN1C(=O)COc2ccccc21)Nc1ccc(F)cc1,0.887 (inactive)
2,Cc1ccccc1NC(=O)CNc1ccccc1N1CCCCC1,1.11 (inactive)
3,c1ccc(-c2oc3ncnc(N4CCOCC4)c3c2-c2ccccc2)cc1,-0.65 (inactive)
4,O=C(O)CCC(=O)NCc1ccc2[nH]c3c(c2c1)CCCC3,1.3 (inactive)
5,O=C(CCC(=O)OCC(F)(F)C(F)F)NCc1ccccc1,-1.45 (inactive)
6,CN1CCN(c2ccc(NC(=O)COc3ccc(Cl)cc3Cl)cc2)CC1,-0.55 (inactive)
7,O=S(=O)(Nc1ccccn1)c1ccc(Oc2ccccc2)cc1,-0.897 (inactive)
8,O=C(Nc1ccon1)c1cccc(Cl)c1,-0.792 (inactive)
9,O=C(CC(Cc1ccccc1)C(=O)O)NCCc1ccc2c(c1)OCO2 (centres undefined),-0.0151 (inactive)
10,Clc1ccc(CSc2nnc([C@@H]3CCCN3)o2)cc1,-0.196 (inactive)
11,Cc1nc2nc(CSc3nc4ccccc4s3)cc(=O)n2[nH]1,0.684 (inactive)
12,CCOc1ccc(NC(=O)N2CCN(CC)CC2)cc1,-1.38 (inactive)
13,CCOC(=O)CSc1nc2c(sc(=S)n2CCc2ccccc2)c(=O)n1Cc1ccco1,7.17 (active)
14,O=C(Nc1ccccc1N1CCCCC1)c1cccc(F)c1,0.341 (inactive)
15,COC(=O)Nc1ncc(CN2C(=O)c3ccccc3C2=O)s1,0.171 (inactive)
16,CCOc1ccc2nc(NCCNS(=O)(=O)c3ccccc3)c(C#N)cc2c1,-0.354 (inactive)
17,COc1cc(C(=O)Nc2nccs2)cc(OC)c1OC,1.84 (inactive)
18,OCc1nc(CO)n(Cc2ccccc2)n1,-0.345 (inactive)
19,CN(C)S(=O)(=O)c1cccc(C(=O)Nc2cccnc2)c1,0.0444 (inactive)
20,COC(=O)c1ccc(CSc2nc3ccccc3c(=O)n2-c2cccc(OC)c2)o1,3.63 (active)
21,COc1cc(NS(=O)(=O)c2ccccc2)ccc1-n1nc(C)cc1C,-0.04 (inactive)
22,Cc1ccc(-n2ncc3c(N4CCN(c5ccc(F)cc5)CC4)ncnc32)c(C)c1,-0.824 (inactive)
23,c1n[nH]c(NCc2ccc3c(c2)OCO3)n1,2.68 (active)
24,O=C(Nc1ccncc1)c1cc2ccccc2o1,-0.306 (inactive)

row,SMILES,B-score
1,CCCS(=O)(=O)N1CCC(C(=O)NCCc2ccc(OC)c(OC)c2)CC1,-0.16 (inactive)
2,Nc1ccc(SCCN2C(=O)c3ccccc3C2=O)cc1,13.8 (active)
3,COc1ccc(C(=O)CSc2nccc(=O)[nH]2)cc1,1.27 (inactive)
4,COc1cccc(-n2cc3c(c2-c2ccccc2)c(=O)n(C)c(=O)n3C)c1,7.45 (active)
5,Cc1nc(CNS(=O)(=O)c2ccc(Oc3ccccc3)cc2)cs1,3.97 (active)
6,CC(=O)Nc1ccc(NC(=O)CN2CCCC(C)C2)c(Cl)c1 (centres undefined),6.88 (active)
7,O=C(Nc1ccccc1C(=O)N1CCOCC1)C1CCC(=O)N1C1CCCC1 (centres undefined),0.307 (inactive)
8,Cc1ccc(-c2noc(CN3CCN(Cc4ccccc4)CC3)n2)cc1,-0.531 (inactive)
9,CCOc1nc(-c2ccc(OC)cc2)ccc1-c1noc(-c2cc(OC)c(OC)c(OC)c2)n1,9.6 (active)
10,CC1=NCCN1S(=O)(=O)c1ccc(Br)c(C)c1,0.66 (inactive)
11,O/N=C1\CC2(Cc3nonc31)OCCO2,-0.542 (inactive)
12,Cc1ccc(-c2csc3nnc(SCC(=O)NCc4ccco4)n23)cc1,0.495 (inactive)
13,COc1ccccc1OCCC(=O)OCC(=O)NC(=O)NC(C)(C)C,-0.0604 (inactive)
14,NC(=S)c1ccc(C(N)=S)o1,2.43 (inactive)
15,COCCN1C(=O)c2oc3c(C)cc(C)cc3c(=O)c2C1c1cccc(O)c1 (centres undefined),0.00288 (inactive)
16,O=C(Nc1ccc(F)cc1)c1cccnc1N1CCOCC1,0.0065 (inactive)
17,CCOC(=O)C1CCN(C(=O)c2oc3ccc(S(=O)(=O)N4CCCCCC4)cc3c2C)CC1,1.57 (inactive)
18,Cc1ccc(F)cc1NC(=O)c1ccc2c(c1)OCO2,0.368 (inactive)
19,COc1ccc(N(CC(=O)NC(C)(C)C)C(=O)c2ccco2)cc1,3.36 (active)
20,CCOC(=O)c1c(C2CC2)csc1NC(=O)CSCc1c(C)noc1C,0.602 (inactive)
21,O=S1(=O)CC(NCc2ccccc2)C(Nc2ccc(Cl)cc2)C1 (centres undefined),-0.0591 (inactive)
22,CCOc1cc(S(=O)(=O)NC2CC(C)(C)NC(C)(C)C2)ccc1F,-1.83 (inactive)
23,O=C(CCSc1ccccc1)NCCSc1ccccn1,-0.157 (inactive)
24,CCC(C)NC(=O)C1CCC(=O)N1Cc1ccc(C)cc1 (centres undefined),-0.196 (inactive)

row,SMILES,B-score
1,O=C(CN(Cc1ccccc1)C(=O)c1ccc2c(c1)OCCO2)NCc1ccc2c(c1)OCO2,0.89 (inactive)
2,COc1ccc(CC(=O)Nc2nc3n(n2)C(c2ccccc2)CC(=O)N3)cc1OC (centres undefined),1.86 (inactive)
3,COc1ccccc1NC(=O)CSc1nc2sc(C)c(C)c2c(=O)n1Cc1ccco1,-1.75 (inactive)
4,CC(C)c1nc2oc3c(N4CCN(C)CC4)ncnc3c2c2c1CCC2,0.376 (inactive)
5,O=C(Nc1cccc(C(=O)N2CCCC2)c1)c1ccccc1,0.113 (inactive)
6,CCOc1ccc(NC(=O)N2CC=C(n3c(=O)[nH]c4ccccc43)CC2)cc1,3.49 (active)
7,Cc1ccc2cc(C#N)c(SCC(=O)NCC3CCCO3)nc2c1C (centres undefined),0.58 (inactive)
8,CN1CCCC(OC(=O)COc2ccc(Br)cc2)C1 (centres undefined),2.29 (inactive)
9,O=C(Nc1ccc(-c2nnc(-c3ccccc3)o2)cc1)C1CCCO1 (centres undefined),0.124 (inactive)
10,CC(=O)NC1CC2CCCC(C1)N2CC(=O)Nc1ccccc1 (centres undefined),-1.24 (inactive)
11,C1=C(CCNc2ncnc3c2cnn3-c2ccccc2)CCCC1,0.14 (inactive)
12,COc1ccc(-c2cn3ccsc3n2)cc1,0.708 (inactive)
13,c1ccc(Cc2nn3c(Cn4cnc5ccccc54)nnc3s2)cc1,0.391 (inactive)
14,CCS(=O)(=O)N1CCCC(C(=O)NCCCN(C)Cc2ccccc2)C1 (centres undefined),0.0256 (inactive)
15,CCOc1cc(/C=N/O)cc(Br)c1OC,0.00429 (inactive)
16,Cc1cccc2cc(CN(Cc3nnnn3Cc3ccccc3)C3CCCC3)c(=O)[nH]c12,0.299 (inactive)
17,COc1ccc(OC)c(S(=O)(=O)Nc2ccccc2F)c1,-0.55 (inactive)
18,CC(=O)N(CN1C(=O)C2CC=CCC2C1=O)c1cccc(Cl)c1 (centres undefined),-1.96 (inactive)
19,COc1ccc2[nH]c(=O)c(CN(CC3CCCO3)C(=O)Nc3ccccc3)cc2c1 (centres undefined),2.9 (active)
20,O=C(NCc1ccccn1)c1ccc2nc(-c3ccco3)c(-c3ccco3)nc2c1,3.06 (active)
21,CCOc1ccc(Nc2oc(Cc3ccccc3)nc2C#N)cc1,0.194 (inactive)
22,CC(=O)OC(C)C[N+](C)(C)C (centres undefined),53.8 (active)
23,COc1ccccc1Oc1ccc(S(=O)(=O)Nc2cccnc2)cc1,14.6 (active)
24,CCOP1(=O)C=C(C(C)(C)C)OC1c1ccc(F)cc1 (centres undefined),-0.203 (inactive)

row,SMILES,B-score
1,N#Cc1c(NC(=O)CCCN2C(=O)c3ccccc3C2=O)oc(-c2ccccc2)c1-c1ccccc1,-0.449 (inactive)
2,Cc1cccn2c(=O)c3cc(C#N)c(=O)n(CCCN4CCOCC4)c3nc12,-0.675 (inactive)
3,CCCOC(=O)Nc1ccccc1C(N)=O,-0.00513 (inactive)
4,COc1ccccc1OCCOc1ccc(/C=N/n2cnnc2)cc1,-1.48 (inactive)
5,Cc1ccc(C(c2sc3nc(C)nn3c2O)N2CCN(c3ccccc3)CC2)cc1 (centres undefined),-0.274 (inactive)
6,Cc1nnc(SCCCn2c(N3CCCCC3)nc3c2c(=O)[nH]c(=O)n3C)s1,-0.0644 (inactive)
7,O=C(NCCN1C(=O)C2C3C=CC(C3)C2C1=O)Nc1ccccn1 (centres undefined),0.114 (inactive)
8,CC(C)(C)n1nnnc1C(c1cccs1)N(Cc1cccnc1)CC1CCCO1 (centres undefined),0.0241 (inactive)
9,O=C(CSc1nnc(-c2ccco2)n1Cc1ccccc1)NC(=O)NCc1ccco1,2.23 (active)
10,CCn1c(Cc2ccccc2)nnc1SCC(=O)Nc1ccccc1,-0.0339 (inactive)
11,COc1ccc(N2CCN(C(=O)CSc3nc4cc(OC)c(OC)cc4cc3C#N)CC2)cc1,-0.487 (inactive)
12,O=C(CSc1nnc(-c2ccco2)n1-c1ccccc1)NCCc1ccccc1,0.164 (inactive)
13,O=C(Nc1nc(-c2ccc3c(c2)OCO3)cs1)c1ccncc1,5.34 (active)
14,COC(=O)c1cn(CC(=O)NCc2cccs2)c2ccccc12,-0.913 (inactive)
15,O=C(c1cccc(C(=O)N2CCN(c3ccc(F)cc3)CC2)c1)N1CCN(c2ccc(F)cc2)CC1,3.5 (active)
16,Cc1cc(NC(=O)COc2ccc(Cl)cc2Cl)n(CCC#N)n1,-2.93 (active)
17,O=C(Nc1ccc2c(c1)OCCO2)c1ccncc1,-0.637 (inactive)
18,O=C(Nc1nn(Cc2ccccc2F)cc1Br)c1cccs1,-0.416 (inactive)
19,COc1ccc(CCNC(=O)C2CCN(c3nn4c(=O)cc(C)nc4s3)CC2)cc1OC,4.73 (active)
20,CNC(=O)c1c(NC(=O)c2ccc(S(=O)(=O)N3CCOCC3)cc2)sc2c1CCC2,-0.0829 (inactive)
21,O=C(c1ccccc1)c1cccn1CC(=O)N1CCN(c2ccc(F)cc2)CC1,-0.56 (inactive)
22,CCC(C)(C)n1nnnc1C(c1cccs1)N1CCN(Cc2ccccc2)CC1 (centres undefined),0.516 (inactive)
